Test results published in PubChem BioAssay (EPA / NIEHS).
The source holds several records for some structures; these can differ, active in one and inactive in another. Active and inactive are the calls of the source. How the source made its calls: active means hit-call score of the fitted dose curve at least 0.9, where 1 is the maximum; inactive means score below 0.9.

Columns and labels:
[1] = read-out: Intercellular Adhesion Molecule 1 (ICAM1), ICAM1 (gene 3383); test: BSK_BE3C_ICAM1: BioMAP Diversity Plus: BE3C Assay for Intercellular Adhesion Molecule 1 (ICAM1) Biomarker Activity (AID 2284278); conditions: primary human bronchial epithelial cells;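 further: cell-surface ICAM-1 protein level quantified by ELISA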
Summary of the method: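 Measured by ELISA: ICAM-1 expressed by primary human bronchial epithelial cells 24 h after compound treatment, with upward-direction fitting versus DMSO vehicle.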

[2] = read-out: Interferon-inducible T-cell alpha chemoattractant (ITAC), CXCL11 (gene 6373); test: BSK_BE3C_ITAC: BioMAP Diversity Plus: BE3C Assay for Interferon-inducible T-cell alpha chemoattractant (ITAC) Biomarker Activity (AID 2284279); conditions: primary human bronchial epithelial cells
Summary of the method: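 ELISA read-out of I-TAC after 24 h chemical dosing of human lung primary bronchial epithelial cells; gain-of-signal fit vs DMSO baseline. Parallel SRB total-protein staining (0.1% SRB, 10% TCA fixation, 560 nm) assessed cytotoxicity.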

[3] = read-out: Interleukin-8 (IL8), CXCL8 (gene 3576); test: BSK_BE3C_IL8: BioMAP Diversity Plus: BE3C Assay for Interleukin-8 (IL8) Biomarker Activity (AID 2284280); conditions: primary human bronchial epithelial cells
Summary of the method: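 IL-8 signal gain, normalised to DMSO vehicle, was scored after a 24 h chemical exposure of primary human bronchial epithelial cells, with detection by ELISA.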

[4] = read-out: Epidermal growth factor receptor (EGFR), EGFR (gene 1956); test: BSK_BE3C_EGFR: BioMAP Diversity Plus: BE3C Assay for Epidermal growth factor receptor (EGFR) Biomarker Activity (AID 2284281); conditions: primary human bronchial epithelial cells
Summary of the method: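 Compound is added to human bronchial epithelial cells, cells incubate 24 h, then EGFR is detected by ELISA. Values reflect positive-direction fitting relative to DMSO.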

KRT18 (gene 3875) = test: BSK_BE3C_Keratin818: BioMAP Diversity Plus: BE3C Assay for Keratin 818 Biomarker Activity (AID 2284282); conditions: primary human bronchial epithelial cells
Summary of the method: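 BE3C: human bronchial epithelial primary cells, 24 h exposure, Keratin 8/18 ELISA; DMSO = negative control/baseline; cytotoxicity by parallel SRB stain (0.1% SRB after 10% TCA fixation, 560 nm).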

[5] = read-out: Plasminogen activator inhibitor-1 (PAI1), SERPINE1 (gene 5054); test: BSK_CASM3C_PAI1: BioMAP Diversity Plus: CASM3C Assay for Plasminogen activator inhibitor-1 (PAI1) Biomarker Activity (AID 2284284); conditions: primary human coronary artery smooth muscle cells;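 further: PAI-1 protein level measured by ELISA 24 h after dosing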
[6] = read-out: Thrombomodulin, THBD (gene 7056); test: BSK_LPS_Thrombomodulin: BioMAP Diversity Plus: LPS Assay for Thrombomodulin Biomarker Activity (AID 2284296); conditions: primary human HUVEC with PBMC
Summary of the method: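 Human umbilical vein endothelial cells co-cultured with PBMC and stimulated with LPS; cell-surface thrombomodulin measured by ELISA 24 hours after compound. Gain or loss versus DMSO; cytotoxicity checked by SRB staining in parallel cultures.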

[7] = IUF_NPC2c_oligodendrocyte_migration_120hr: Leibniz Research Institute for Environmental Medicine (IUF) 120-hour Neural Progenitor Cell Migration Assay for Oligodendrocyte Migration (NPC2c) (AID 2284297);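 further: O4-positive oligodendrocyte migration distance divided by radial glia migration distance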
Summary of the method: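 Primary hNPC spheres migrating on extracellular matrix, exposed five days to a 7-point dilution series with solvent control. Oligodendrocyte migration was scored by high-content imaging of O4 immunostaining and expressed relative to radial glia distance.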

[8] = IUF_NPC2a_radial_glia_migration_120hr: Leibniz Research Institute for Environmental Medicine (IUF) 120-hour Neural Progenitor Cell Migration Assay for Radial Glia Migration (NPC2a) (AID 2284298)
Summary of the method: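 In this multiplexed test, fetal hNPC spheres migrate radially on poly-D-lysine/laminin in N2 medium (37C, 5% CO2, pH 7.2-7.6) under continuous compound exposure over five days. Migration is scored at 120 h from automated Hoechst nuclear imaging.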

[9] = IUF_NPC2a_radial_glia_migration_72hr: Leibniz Research Institute for Environmental Medicine (IUF) 72-hour Neural Progenitor Cell Migration Assay for Radial Glia Migration (NPC2a) (AID 2284299)
Summary of the method: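 Migration out of plated human neural progenitor spheres is scored at 72 h as the distance in um from the sphere core edge to the edge of the migration area. Values are the mean of four manual measurements per well, normalised to DMSO.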

[10] = read-out: urokinase Plasminogen Activator (uPA), PLAU (gene 5328); test: BSK_BF4T_uPA: BioMAP Diversity Plus: BF4T Assay for urokinase Plasminogen Activator (uPA) Biomarker Activity (AID 2284275); conditions: primary human bronchial epithelial cells with fibroblasts
Summary of the method: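 Co-culture of human bronchial epithelial cells and dermal fibroblasts; uPA quantified by ELISA 24 hours after dosing, fitted relative to DMSO. Parallel SRB total-protein staining assessed overt cytotoxicity.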

[11] = read-out: Matrix Metallopeptidase 9 (MMP9), MMP9 (gene 4318); test: BSK_BF4T_MMP9: BioMAP Diversity Plus: BF4T Assay for Matrix Metallopeptidase 9 (MMP9) Biomarker Activity (AID 2284276); conditions: primary human bronchial epithelial cells with fibroblasts
Summary of the method: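 Co-culture of human bronchial epithelial cells and dermal fibroblasts dosed for 24 h; MMP-9 quantified by ELISA and fitted upward versus DMSO. Cytotoxicity monitored in parallel cultures by SRB total-protein staining at the biomarker time point.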

[12] = read-out: Interleukin-8 (IL8), CXCL8 (gene 3576); test: BSK_IMphg_IL8: BioMAP Diversity Plus: IMphg Assay for Interleukin-8 (IL8) Biomarker Activity (AID 2284277); conditions: primary human endothelial cells with macrophages
Summary of the method: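 Co-culture of human venular endothelial cells and macrophages exposed to chemicals for 24 h; IL-8 quantified by ELISA and compared against the DMSO baseline, with SRB total-protein staining in parallel cultures for cytotoxicity.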

[13] = read-out: Vascular cell adhesion molecule 1 (VCAM1), VCAM1 (gene 7412); test: BSK_IMphg_VCAM1: BioMAP Diversity Plus: IMphg Assay for Vascular cell adhesion molecule 1 (VCAM1) Biomarker Activity (AID 2284286); conditions: primary human endothelial cells with macrophages
Summary of the method: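 Human venular endothelial cells co-cultured with macrophages; VCAM-1 quantified by ELISA 24 h after dosing, fitted in the positive direction against DMSO. Cytotoxicity was checked in parallel cultures by SRB total-protein staining (0.1% SRB after 10% TCA fixation, 560 nm).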

CD40, CD40 (gene 958) = test: BSK_IMphg_CD40: BioMAP Diversity Plus: IMphg Assay for CD40 Biomarker Activity (AID 2284288); conditions: primary human endothelial cells with macrophages
Summary of the method: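 Venular endothelial cells co-cultured with macrophages (human primary), CD40 measured by ELISA 24 h after dosing. Positive-direction fit vs DMSO baseline; cytotoxicity tracked by SRB total-protein staining in parallel cultures.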

[14] = read-out: E-selectin (Homo sapiens) (UniProt P16581); test: BSK_IMphg_ESelectin: BioMAP Diversity Plus: IMphg Assay for Eselectin Biomarker Activity (AID 2284291); conditions: primary human endothelial cells with macrophages
Summary of the method: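 Human venular endothelial cell–macrophage co-culture, E-selectin measured by ELISA 24 h after chemical dosing. Signal fitted in the positive direction against DMSO as negative control and baseline.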

[15] = BSK_IMphg_SRB: Viability Assessment in the BioMAP Diversity Plus: IMphg Assay (AID 2284292); conditions: primary human endothelial cells with macrophages;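 further: measured one day after compound addition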
Summary of the method: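 Human venular endothelial cells with macrophages, 24 h after chemical dosing; total protein by 0.1% SRB staining after 10% TCA fixation, read at 560 nm. Positive-direction fitting versus DMSO baseline.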

[16] = read-out: Macrophage colony-stimulating factor (MCSF), CSF1 (gene 1435); test: BSK_IMphg_MCSF: BioMAP Diversity Plus: IMphg Assay for Macrophage colony-stimulating factor (MCSF) Biomarker Activity (AID 2284293); conditions: primary human endothelial cells with macrophages
Summary of the method: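 Co-culture of human venular endothelial cells and macrophages, 24 hours of chemical exposure. M-CSF quantified by ELISA, with parallel SRB total-protein staining for cytotoxicity; activity fitted relative to DMSO.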

[17] = read-out: Interleukin-10 (IL10), IL10 (gene 3586); test: BSK_IMphg_IL10: BioMAP Diversity Plus: IMphg Assay for Interleukin-10 (IL10) Biomarker Activity (AID 2284294); conditions: primary human endothelial cells with macrophages
Summary of the method: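 Human venular endothelial cells cocultured with macrophages, dosed 24 h; IL-10 measured by ELISA, activity relative to DMSO. Cytotoxicity assessed in parallel cultures by sulforhodamine B total-protein staining.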

[18] = BSK_IMphg_SRB.Mphg: Macrophage Viability Assessment in the BioMAP Diversity Plus: IMphg Assay (AID 2284295); conditions: primary human endothelial cells with macrophages
Summary of the method: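 Venular endothelial cells co-cultured with macrophages, read 24 h after dosing. Total protein measured by 0.1% SRB staining after 10% TCA fixation, absorbance at 560 nm. Fitted in positive direction against DMSO baseline.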

E-selectin (Homo sapiens), sequence (P16581 whole entry, looked up): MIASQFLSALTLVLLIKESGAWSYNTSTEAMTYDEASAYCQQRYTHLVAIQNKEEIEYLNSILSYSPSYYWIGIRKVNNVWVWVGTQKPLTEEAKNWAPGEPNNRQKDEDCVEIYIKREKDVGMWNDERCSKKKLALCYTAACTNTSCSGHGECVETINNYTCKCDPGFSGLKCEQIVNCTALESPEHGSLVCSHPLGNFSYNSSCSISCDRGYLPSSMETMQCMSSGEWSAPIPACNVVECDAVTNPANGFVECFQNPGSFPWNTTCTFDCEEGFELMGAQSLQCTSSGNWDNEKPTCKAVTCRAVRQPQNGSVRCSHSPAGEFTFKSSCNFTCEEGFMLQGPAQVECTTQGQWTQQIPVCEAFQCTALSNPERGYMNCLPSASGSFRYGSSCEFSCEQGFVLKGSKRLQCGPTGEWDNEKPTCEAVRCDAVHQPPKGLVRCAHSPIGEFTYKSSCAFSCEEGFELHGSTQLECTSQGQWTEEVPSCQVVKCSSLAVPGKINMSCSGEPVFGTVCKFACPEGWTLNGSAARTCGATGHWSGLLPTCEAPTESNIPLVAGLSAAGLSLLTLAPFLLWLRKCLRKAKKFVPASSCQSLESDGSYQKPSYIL

O=C1NS(=O)(=O)c2ccccc21
outcome [1]: inactive
outcome [2]: inactive
outcome [3]: inactive
outcome [4]: inactive
outcome (KRT18 (gene 3875)): inactive
outcome [5]: inactive
AC50 [6]: 1090 nM (active)
outcome [6]: inactive
outcome [7]: inactive
outcome [8]: inactive
outcome [9]: inactive

O=P(O)(O)CCC(F)(F)C(F)(F)C(F)(F)C(F)(F)C(F)(F)C(F)(F)F
outcome [10]: inactive
outcome [11]: inactive
outcome [12]: inactive
outcome [1]: inactive
outcome [2]: inactive
outcome [3]: inactive
outcome [4]: inactive
outcome (KRT18 (gene 3875)): inactive
outcome [5]: inactive
outcome [13]: inactive
outcome (CD40, CD40 (gene 958)): inactive
outcome [14]: inactive
outcome [15]: inactive
outcome [16]: inactive
outcome [17]: inactive
outcome [18]: inactive
AC50 [6]: 219 nM (active)
outcome [6]: inactive
